Test results: the supplement of paper PMC9694430

System: LOC_OS01G39600-cb002
Assay: thermal shift delta Tm vs DMSO control; higher = stronger stabilization (binding)
Settings: 12.5 µM; protein concentration 2 µM
In short: (§1)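 The melting temperature shift given here is a triplicate mean, measured against protein that received only DMSO. Melting temperatures came from Boltzmann fits of differential scanning fluorimetry data on E. coli-expressed, purified rice kinase domain constructs. Each 19.5 μl well contained 2 μM kinase, 100 mM potassium phosphate pH 7.5, 150 mM NaCl, 10% glycerol, 5 × SYPRO Orange and compound in DMSO. Plates were scanned from 25°C to 95°C at 0.05°C/s.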

Row | Structure (SMILES) | thermal shift delta Tm
1 | O=C1NC(=O)C(=Cc2ccc(-c3ccc(F)cc3)o2)S1 (stereo in doubt) | 0.11 °C
2 | CONC(=O)c1ccccc1Nc1cc(Nc2cc(C)nn2C(C)C)ncc1Cl | 4.21 °C
3 | O=C(O)c1ccc2c3c1cccc3c(=O)n1c3ccccc3nc21 | 0.62 °C
4 | OC1CCC(Oc2cccc3cnc(Nc4ccc5nc[nH]c5c4)nc23)CC1 (centres undefined) | 10.3 °C
5 | CN1CCN(Cc2ccc(-c3cnc4[nH]cc(-c5ccc6[nH]ccc6c5)c4c3)cc2)CC1 | 9 °C
6 | Cc1cc(N2CCOCC2)cc2[nH]c(-c3c(NC[C@@H](O)c4cccc(Cl)c4)cc[nH]c3=O)nc12 | 2.56 °C
7 | S=C(NCc1ccc2c(c1)OCO2)N1CCN(c2ncnc3c2oc2ccccc23)CC1 [Amuvatinib (MP-470)] | 0.21 °C
8 | COc1cc2c(N3CCN(C(=O)Nc4ccc(OC(C)C)cc4)CC3)ncnc2cc1OCCCN1CCCCC1 [Tandutinib (MLN518)] | 0.57 °C
9 | COc1cc(-c2cc(-c3ccc(N4CCNCC4)cc3)cnc2C)cc(OC)c1OC | -1.03 °C
10 | O=C(Nc1ccc(OC(F)(F)F)cc1)c1sccc1NCc1ccnc2ccccc12 | 1.45 °C
11 | Cc1nc2ccc(-n3ncc(C(=O)c4cc5ccccc5[nH]4)c3N)cc2[nH]1 | 0.82 °C
12 | CC(C)n1ncnc1-c1cn2c(n1)-c1ccc(O[C@@H](C)C(N)=O)cc1OCC2 | 0.74 °C
13 | O=C(O)[C@]1(Cc2cccc(Nc3nccs3)n2)CC[C@@H](Oc2cccc(Cl)c2F)CC1 | 2.55 °C
14 | O=C(O)CCC(=O)Nc1ccc(Br)cn1 [Bikinin] | -0.26 °C
15 | CCOc1cc2ncc(C#N)c(Nc3ccc(OCc4ccccn4)c(Cl)c3)c2cc1NC(=O)/C=C/CN(C)C [Neratinib (HKI-272)] | 5.12 °C
16 | O=C(Nc1cccc(C(F)(F)F)c1)c1cccc2cc(Oc3cc(CO)ncn3)ccc12 | -0.03 °C
17 | CC1(C)C=Cc2c(ccc3c2OC[C@@H](c2ccc(O)cc2O)C3)O1 [Glabridin] | 2.12 °C
18 | COc1ccccc1-c1cc(Nc2cccc(CS(N)(=O)=O)c2)ncn1 | -0.27 °C
19 | Cc1ccc(C(=O)Nc2ccc(Oc3cc4cnn(C)c4cc3-c3cn[nH]c3)c(F)c2)c(=O)n1-c1ccc(F)cc1 | 0.72 °C

Row | Structure (SMILES) | thermal shift delta Tm
20 | CCS(=O)(=O)c1cccc(-c2cc(C(=O)NC3CCN(C)CC3)c(C)c3[nH]c4ncc(C)cc4c23)c1 | 0.89 °C
21 | CCc1cncnc1N1CCN(Cc2nc3ccc(C(F)(F)F)cc3[nH]2)CC1 | -0.18 °C
22 | Cc1ccc(NC(=O)c2ccc(CN3CCN(C)CC3)cc2)cc1Nc1nccc(-c2cccnc2)n1 [Imatinib (STI571)] | -0.27 °C
23 | CCn1c(=O)c(-c2ccc(Cl)cc2Cl)cc2cnc(Nc3ccc(N4CCNCC4)c(F)c3)nc21 | 5.06 °C
24 | COc1cc(N2CCN(C)CC2)ccc1Nc1ncc2c(n1)N(C)c1ccccc1C(=O)N2 | 0.75 °C
25 | CCn1c(-c2nonc2N)nc2cnc(Oc3cccc(NC(=O)c4ccc(OCCN5CCOCC5)cc4)c3)cc21 | 0.75 °C
26 | O=C1Cc2c([nH]c3ccc(Br)cc23)-c2ccccc2N1 [Kenpaullone] | 2.16 °C
27 | COC(=O)Nc1ccc(-c2nc(N3CCOCC3)c3cnn(C4CCN(C(=O)OC)CC4)c3n2)cc1 | -0.17 °C
28 | Nc1ncc(-c2ccnc(Nc3ccncc3)n2)c(CC2CC2)n1 | 0.29 °C
29 | C=CC(=O)Nc1ccc2ncnc(Nc3cccc(Br)c3)c2c1 | -12.2 °C
30 | COc1nccc(-c2c(-c3ccc(F)cc3)ncn2C2CCC(O)CC2)n1 (centres undefined) | -0.45 °C
31 | CC(C)Nc1cc(-c2c[nH]c(C(=O)N[C@H](CO)c3cccc(Cl)c3)c2)c(Cl)cn1 | 1.63 °C
32 | CN1CCN(Cc2ccc(NC(=O)Nc3ccc(Oc4ccnc(N)n4)cc3)cc2C(F)(F)F)CC1 | 0.62 °C
33 | O=C(NCCO)c1cccc(-c2cc(Nc3ccc(OC(F)(F)F)cc3)ncn2)c1 | 0.3 °C
34 | CC(C)(O)CNc1ncc(-c2ccnc(Nc3ccnc(Cl)c3)n2)c(CC2CC2)n1 | -0.42 °C
35 | O=C1NC(=O)C(c2ccccc2[N+](=O)[O-])=C1Nc1ccc(O)c(Cl)c1 | -0.46 °C
36 | CCOc1cc(N2CCC(O)CC2)ccc1Nc1ncc2c(n1)N(C)c1ccccc1C(=O)N2C | -0.54 °C
37 | COc1ccc(-c2ccc3ncc4c(c3c2)n(-c2ccc(N3CCNCC3)c(C(F)(F)F)c2)c(=O)n4C)cn1 | 0.22 °C

System: LOC_OS01G48390-cb002
Assay: as above
Settings: 12.5 µM; protein concentration 2 µM
In short: as §1

Row | Structure (SMILES) | thermal shift delta Tm
38 | O=C1NC(=O)C(=Cc2ccc(-c3ccc(F)cc3)o2)S1 (stereo in doubt) | 0.58 °C
39 | CONC(=O)c1ccccc1Nc1cc(Nc2cc(C)nn2C(C)C)ncc1Cl | 1.49 °C
40 | O=C(O)c1ccc2c3c1cccc3c(=O)n1c3ccccc3nc21 | 0.91 °C
41 | OC1CCC(Oc2cccc3cnc(Nc4ccc5nc[nH]c5c4)nc23)CC1 (centres undefined) | 5.98 °C
42 | CN1CCN(Cc2ccc(-c3cnc4[nH]cc(-c5ccc6[nH]ccc6c5)c4c3)cc2)CC1 | 3.1 °C
43 | Cc1cc(N2CCOCC2)cc2[nH]c(-c3c(NC[C@@H](O)c4cccc(Cl)c4)cc[nH]c3=O)nc12 | 1.43 °C
44 | S=C(NCc1ccc2c(c1)OCO2)N1CCN(c2ncnc3c2oc2ccccc23)CC1 [Amuvatinib (MP-470)] | 0.88 °C
45 | COc1cc2c(N3CCN(C(=O)Nc4ccc(OC(C)C)cc4)CC3)ncnc2cc1OCCCN1CCCCC1 [Tandutinib (MLN518)] | -0.07 °C
46 | COc1cc(-c2cc(-c3ccc(N4CCNCC4)cc3)cnc2C)cc(OC)c1OC | 0.11 °C
47 | O=C(Nc1ccc(OC(F)(F)F)cc1)c1sccc1NCc1ccnc2ccccc12 | 1 °C
48 | Cc1nc2ccc(-n3ncc(C(=O)c4cc5ccccc5[nH]4)c3N)cc2[nH]1 | 1.08 °C
49 | CC(C)n1ncnc1-c1cn2c(n1)-c1ccc(O[C@@H](C)C(N)=O)cc1OCC2 | 0.6 °C
50 | O=C(O)[C@]1(Cc2cccc(Nc3nccs3)n2)CC[C@@H](Oc2cccc(Cl)c2F)CC1 | 3.01 °C
51 | O=C(O)CCC(=O)Nc1ccc(Br)cn1 [Bikinin] | 0.5 °C
52 | CCOc1cc2ncc(C#N)c(Nc3ccc(OCc4ccccn4)c(Cl)c3)c2cc1NC(=O)/C=C/CN(C)C [Neratinib (HKI-272)] | 0.77 °C
53 | O=C(Nc1cccc(C(F)(F)F)c1)c1cccc2cc(Oc3cc(CO)ncn3)ccc12 | 0.4 °C
54 | CC1(C)C=Cc2c(ccc3c2OC[C@@H](c2ccc(O)cc2O)C3)O1 [Glabridin] | 1.81 °C
55 | COc1ccccc1-c1cc(Nc2cccc(CS(N)(=O)=O)c2)ncn1 | 0.79 °C
56 | Cc1ccc(C(=O)Nc2ccc(Oc3cc4cnn(C)c4cc3-c3cn[nH]c3)c(F)c2)c(=O)n1-c1ccc(F)cc1 | 1.1 °C

Row | Structure (SMILES) | thermal shift delta Tm
57 | CCS(=O)(=O)c1cccc(-c2cc(C(=O)NC3CCN(C)CC3)c(C)c3[nH]c4ncc(C)cc4c23)c1 | 2.14 °C
58 | CCc1cncnc1N1CCN(Cc2nc3ccc(C(F)(F)F)cc3[nH]2)CC1 | 0.61 °C
59 | Cc1ccc(NC(=O)c2ccc(CN3CCN(C)CC3)cc2)cc1Nc1nccc(-c2cccnc2)n1 [Imatinib (STI571)] | 1.69 °C
60 | CCn1c(=O)c(-c2ccc(Cl)cc2Cl)cc2cnc(Nc3ccc(N4CCNCC4)c(F)c3)nc21 | 2.05 °C
61 | COc1cc(N2CCN(C)CC2)ccc1Nc1ncc2c(n1)N(C)c1ccccc1C(=O)N2 | 0.41 °C
62 | CCn1c(-c2nonc2N)nc2cnc(Oc3cccc(NC(=O)c4ccc(OCCN5CCOCC5)cc4)c3)cc21 | 1.02 °C
63 | O=C1Cc2c([nH]c3ccc(Br)cc23)-c2ccccc2N1 [Kenpaullone] | 3.44 °C
64 | COC(=O)Nc1ccc(-c2nc(N3CCOCC3)c3cnn(C4CCN(C(=O)OC)CC4)c3n2)cc1 | 0.23 °C
65 | Nc1ncc(-c2ccnc(Nc3ccncc3)n2)c(CC2CC2)n1 | 0.57 °C
66 | C=CC(=O)Nc1ccc2ncnc(Nc3cccc(Br)c3)c2c1 | 0.59 °C
67 | COc1nccc(-c2c(-c3ccc(F)cc3)ncn2C2CCC(O)CC2)n1 (centres undefined) | 0.16 °C
68 | CC(C)Nc1cc(-c2c[nH]c(C(=O)N[C@H](CO)c3cccc(Cl)c3)c2)c(Cl)cn1 | 1.24 °C
69 | CN1CCN(Cc2ccc(NC(=O)Nc3ccc(Oc4ccnc(N)n4)cc3)cc2C(F)(F)F)CC1 | 1.03 °C
70 | O=C(NCCO)c1cccc(-c2cc(Nc3ccc(OC(F)(F)F)cc3)ncn2)c1 | 2.99 °C
71 | CC(C)(O)CNc1ncc(-c2ccnc(Nc3ccnc(Cl)c3)n2)c(CC2CC2)n1 | 0.33 °C
72 | O=C1NC(=O)C(c2ccccc2[N+](=O)[O-])=C1Nc1ccc(O)c(Cl)c1 | 0.67 °C
73 | CCOc1cc(N2CCC(O)CC2)ccc1Nc1ncc2c(n1)N(C)c1ccccc1C(=O)N2C | 0.04 °C
74 | COc1ccc(-c2ccc3ncc4c(c3c2)n(-c2ccc(N3CCNCC3)c(C(F)(F)F)c2)c(=O)n4C)cn1 | 0.42 °C
